According to paper PMC7826789 (International Journal of Molecular Sciences, 2021):

Each compound was assayed on ALK(L1196M). Conditions: Compound Concentration (nM):1000.
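Further: KINOMEscan scanMAX binding as percent activity remaining versus control; lower means stronger binding.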

| SMILES | Percent Control [%] |
| --- | --- |
| CCS(=O)(=O)c1ccc(OC)c(Nc2ncc(-c3cccc(OC)c3)o2)c1 [GW580509X] | 100 |
| COc1cccc(-n2ncc3c(N/N=C/c4ccncc4)ncnc32)c1 [GW784752X] | 91 |
| COc1ccc2c(-c3ccnc(Nc4cccc(OC(F)(F)F)c4)n3)cnn2n1 [GW810372X] | 87 |
| O=C1Nc2ccc(C(=O)c3ccco3)cc2C1=Cc1cc(Cl)c(O)c(Cl)c1 [GW406108X] | 86 |
| NS(=O)(=O)c1ccc(Nc2ncc(-c3ccccc3)o2)cc1 [GW572399X] | 96 |
| COc1cc2ncn(-c3cc(O[C@H](C)c4ccccc4Cl)c(C(N)=O)s3)c2cc1OC [GSK237701A] | 94 |
| Nc1ncnc2occ(-c3ccc(NC(=O)Nc4cc(C(F)(F)F)ccc4F)cc3)c12 [GW770249X] | 74 |
| NS(=O)(=O)c1ccc(N/N=C2\C(=O)Nc3ccc(C(=O)NCCc4c[nH]cn4)cc32)cc1 [GW300660X] | 91 |

These compounds were tested on ALK. Conditions: Compound Concentration (nM):1000.

| SMILES | Percent Control [%] |
| --- | --- |
| Cl.O=C(Nc1ccc(Oc2ccc3[nH]c(NC(=O)c4ccco4)nc3c2)cc1)Nc1cc(C(F)(F)F)ccc1F [GW683134A] | 88 |
| O=C(Nc1n[nH]c2nc(-c3ccc(O)cc3)c(Br)cc12)C1CC1 [SB-725317] | 75 |
| COc1cc2ncnc(Nc3ccc4c(cnn4Cc4ccccc4)c3)c2cc1OC.Cl [GW282449A] | 93 |
| CN(C)CCNC(=O)Nc1ccc(N(C)c2ccnc(Nc3ccc(CS(C)(=O)=O)cc3)n2)cc1.Cl [GW830900A] | 71 |
| CC1=C(C(=O)Nc2ccc3[nH]ncc3c2)C(c2ccc(Cl)c(Cl)c2)CC(=O)N1 (stereo not drawn) [GSK299115A] | 77 |
| COc1ccc(COc2ccc(Cc3cnc(N)nc3N)cc2OC)cc1 [GW632580X] | 98 |
| CCS(=O)(=O)c1ccc(OC)c(Nc2ncc(-c3cccc(F)c3)o2)c1 [GW621970X] | 73 |
| COc1cc(/C=N/Nc2ncnc3[nH]ncc23)ccc1O [GW578748X] | 98 |
| C/C(Nc1ccc(S(N)(=O)=O)cc1)=C1/C(=O)Nc2ccccc21 [GW335962X] | 54 |
| CN1CCN(C(=O)c2ccc(NC(=O)Nc3ccc(N(C)c4ccnc(Nc5ccc(CS(C)(=O)=O)cc5)n4)cc3)cc2)CC1.Cl [GW830263A] | 76 |
| CC1=C(C(=O)Nc2ccc3[nH]ncc3c2)C(c2ccc3ccccc3c2)CC(=O)N1 (stereo not drawn) [GSK270822A] | 68 |
| COc1ccc2cc(-c3c(-c4ccncc4)nc(-c4ccc(S(C)(=O)=O)cc4C)n3C)ccc2c1 [SB-633825] | 58 |
| COc1ccccc1-c1cc(/C=C2\C(=O)Nc3ncc(Br)cc32)cc(Br)c1O [GW442130X] | 100 |
| NS(=O)(=O)c1ccc(N/N=C2\C(=O)Nc3ccc(C(=O)NCc4ccncc4)cc32)cc1 [GW300657X] | 77 |
| Cl.O=C(O[C@H]1CN[C@H](C#Cc2cc3ncnc(Nc4ccc5c(cnn5Cc5ccccc5)c4)c3s2)C1)N1CCOCC1 [GSK200398A] | 100 |
| Cl.O=S1CCN(Cc2ccc(-c3ccc4ncnc(Nc5ccc(OCc6ccccc6)c(F)c5)c4c3)o2)CC1 [GW576924A] | 100 |
| Cl.c1ccc(Cc2nc3ccc(Nc4ncnc5ccccc45)cc3[nH]2)cc1 [GR269666A] | 99 |
| COc1cccc(-c2c[nH]c3c(N/N=C/c4ccncc4)ncnc23)c1 [GW814408X] | 100 |
| Cl.O=C(Nc1ccc(Oc2ccc3[nH]c(NC(=O)c4ccccc4)nc3c2)cc1)Nc1cc(C(F)(F)F)ccc1F [GW709042A] | 73 |
| CCn1c(-c2nonc2N)nc2c(C#CC(C)(C)O)nc(OCCNC)cc21.Cl [GSK949675] | 85 |

| SMILES | Percent Control [%] |
| --- | --- |
| CN(C)c1cc2c(Nc3ccc4c(cnn4Cc4ccccc4)c3)ncnc2cn1 [GW282974X] | 100 |
| C[C@@H](Oc1cc(-n2cnc3ccc(OC4CCN(C)CC4)cc32)sc1C(N)=O)c1ccccc1Cl [GSK579289A] | 87 |
| CCc1ccc(Oc2nccc(-c3c(-c4ccc(F)cc4)ncn3C3CCNCC3)n2)cc1 [SB-242719] | 96 |
| NS(=O)(=O)c1ccc(N/N=C2\C(=O)Nc3ccc(-c4cnco4)cc32)cc1 [GW276655] | 83 |
| COc1cc(C)c(N(C)C(=O)CN(C)C)cc1Nc1nc(Nc2cccc(F)c2C(N)=O)c2cc[nH]c2n1 [GSK2219385] | 1.7 |
| COc1ccc2[nH]c3c4[nH]c5ccc(OC)cc5c4c4c(c3c2c1)C(=O)NC4=O [GW296115X] | 55 |
| COc1cc(C=NNc2ncnc3c2cnn3-c2ccccc2)ccc1O [GW513184X] | 100 |
| NS(=O)(=O)c1ccc(N/N=C2\C(=O)Nc3ccc(Cl)cc32)cc1 [GW280670X] | 100 |
| COc1cc(N2CCN(C(C)C)CC2)ccc1Nc1nc(Nc2ccc(F)cc2C(=O)NC[C@@H](O)CO)c2cc[nH]c2n1 [GSK1392956A] | 0.2 |
| Cc1cc(O)cc(C)c1/C=C/c1cncc(C(N)=O)c1 [GW435821X] | 100 |
| COC(=O)Nc1nc2ccc(Oc3ccc(NC(=O)Nc4cc(C(F)(F)F)ccc4F)cc3)cc2s1.Cl [GW693917A] | 100 |
| CC(C)COC(=O)c1ccc2c(c1)/C(=C/Nc1ccc(S(N)(=O)=O)cc1)C(=O)N2 [GW416981X] | 100 |
| CCS(=O)(=O)c1ccc(OC)c(Nc2ncc(-c3cccc(OC)c3)o2)c1 [GW580509X] | 100 |
| COc1cccc(-n2ncc3c(N/N=C/c4ccncc4)ncnc32)c1 [GW784752X] | 87 |
| COc1ccc2c(-c3ccnc(Nc4cccc(OC(F)(F)F)c4)n3)cnn2n1 [GW810372X] | 88 |
| O=C1Nc2ccc(C(=O)c3ccco3)cc2C1=Cc1cc(Cl)c(O)c(Cl)c1 [GW406108X] | 89 |
| NS(=O)(=O)c1ccc(Nc2ncc(-c3ccccc3)o2)cc1 [GW572399X] | 87 |
| COc1cc2ncn(-c3cc(O[C@H](C)c4ccccc4Cl)c(C(N)=O)s3)c2cc1OC [GSK237701A] | 79 |
| Nc1ncnc2occ(-c3ccc(NC(=O)Nc4cc(C(F)(F)F)ccc4F)cc3)c12 [GW770249X] | 36 |
| NS(=O)(=O)c1ccc(N/N=C2\C(=O)Nc3ccc(C(=O)NCCc4c[nH]cn4)cc32)cc1 [GW300660X] | 100 |
